Data on 89 compounds can be found in PubChem BioAssay AID1645853 (Buhrlage Lab, Dana-Farber Cancer Institute and Novartis …, 2021).

The campaign covered roughly 47,000 compounds. About 2,000 (4.3%) were called active. Many of the other results were omitted from the sample, so actives are more common in it than they were. A number with no mark means an inactive call. Cut-off read from the data, not from the text of the source: active = inhibition above about 30%; inactive = the rest.

In this test the target is Ubiquitin carboxyl-terminal hydrolase 8 (Homo sapiens) (UniProt P40818). The test is described as follows: inhibitors of human USP8 deubiquitinase (AID 1645853). Particulars: purified USP8, Ub-rhodamine cleavage fluorescence, 30 min; at 20 µM; hits give high values.
Chain of Ubiquitin carboxyl-terminal hydrolase 8 (Homo sapiens) (P40818 whole entry, looked up): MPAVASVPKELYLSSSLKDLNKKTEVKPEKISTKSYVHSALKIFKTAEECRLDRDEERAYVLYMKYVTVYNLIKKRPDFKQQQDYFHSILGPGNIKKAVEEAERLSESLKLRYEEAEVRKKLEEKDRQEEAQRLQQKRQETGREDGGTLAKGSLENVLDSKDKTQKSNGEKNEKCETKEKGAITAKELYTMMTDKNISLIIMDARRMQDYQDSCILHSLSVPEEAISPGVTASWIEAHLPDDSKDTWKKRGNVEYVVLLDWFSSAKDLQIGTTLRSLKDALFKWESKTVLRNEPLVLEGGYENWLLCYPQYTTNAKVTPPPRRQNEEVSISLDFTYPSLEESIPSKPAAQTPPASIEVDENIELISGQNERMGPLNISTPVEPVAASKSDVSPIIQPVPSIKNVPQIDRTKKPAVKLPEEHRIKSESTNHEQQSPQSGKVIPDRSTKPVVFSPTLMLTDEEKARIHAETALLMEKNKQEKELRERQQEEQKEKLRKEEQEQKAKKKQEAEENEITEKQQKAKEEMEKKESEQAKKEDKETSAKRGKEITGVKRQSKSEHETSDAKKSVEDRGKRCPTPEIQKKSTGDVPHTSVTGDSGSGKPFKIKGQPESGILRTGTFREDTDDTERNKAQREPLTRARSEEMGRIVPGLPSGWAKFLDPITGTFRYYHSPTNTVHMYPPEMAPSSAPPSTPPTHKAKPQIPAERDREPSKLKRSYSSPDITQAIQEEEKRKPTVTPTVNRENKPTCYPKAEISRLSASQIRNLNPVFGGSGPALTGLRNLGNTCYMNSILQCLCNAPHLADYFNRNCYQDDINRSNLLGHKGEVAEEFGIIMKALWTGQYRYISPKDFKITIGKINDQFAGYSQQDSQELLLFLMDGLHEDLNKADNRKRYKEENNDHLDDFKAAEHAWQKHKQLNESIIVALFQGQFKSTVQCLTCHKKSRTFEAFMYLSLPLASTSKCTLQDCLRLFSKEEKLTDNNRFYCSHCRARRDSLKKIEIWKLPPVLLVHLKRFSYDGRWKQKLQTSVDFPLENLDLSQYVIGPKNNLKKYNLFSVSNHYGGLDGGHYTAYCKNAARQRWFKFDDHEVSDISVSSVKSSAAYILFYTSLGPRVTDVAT
The term inhibition denotes the relative decrease from the control value, in per cent. For the compound `COc1cccc(CNC(=O)c2nnn(CC(=O)Nc3cc(C)ccc3C)c2N)c1`, the inhibition is 67.9% (active).

Turning to `COc1ccc(-c2cnoc2-c2ccc(O)cc2O)cc1OC`, the inhibition is 22%.

For `O=C(NCc1ccc2c(c1)OCO2)C1CCCN(c2nc3ccc(Cl)cc3[nH]2)C1` (centres undefined), the inhibition was 7.49%.

For the compound `COc1ccc(-c2noc(CN(C3CCCCC3)S(=O)(=O)c3ccc(OC)cc3)n2)cc1`, the inhibition is 14%.

Take `O=C(NCc1ccco1)c1ccc2c(=O)nc3c(-c4ccc(F)cc4)n[nH]n3c2c1`: the inhibition is -4.4%.

Consider `O=S1(=O)c2ccccc2O[C@H]2CCN(c3ncccn3)CC[C@@H]2N1Cc1cccnc1`, for which the inhibition was -15.4%.

For `COC(=O)c1ccc(C2Oc3ccccc3CN2c2ccccc2Cl)cc1` (centres undefined), the inhibition is 22%.

In the case of `O=C(O)c1ccc2c(=O)n3c(nc2c1)/C(=C/c1cccc(C(F)(F)F)c1)CC3`, the inhibition is 14.9%.

As for `CN1[C@@H](CCC(=O)NCc2ccc(F)cc2)CNC(=O)[C@@H]2[C@H]1CCN2CC1CC1`, the inhibition was -6.51%.

For `CC1(C)Cc2c(c(-c3ccco3)nc3sc4c(SCCCc5ccccc5)ncnc4c23)CO1`, the inhibition is 75.7% (active).

Consider `CSCCC(NC(=O)C1CCCC1)c1nc2ccccc2[nH]1` (centres undefined), for which the inhibition was -5.64%.

Take `COc1ccc(CC(=O)Nc2ccc3c(c2)CN(C(=O)c2ccco2)CC3)cc1`: the inhibition was 33.2% (active).

`COc1ccc(CCNC(=O)CCCn2c(=O)c3ccccc3n(CC(=O)OCc3ccccc3)c2=O)cc1OC`: the inhibition is 1.77%.

Take `O=C(NC(c1ccccc1)C1CC1)c1ccc2c(c1)S(=O)(=O)Nc1ncnn1-2` (centres undefined): the inhibition is -8.33%.

Regarding `CCN(C(=O)CSc1nnc(-c2ccncc2)o1)c1ccccc1`, the inhibition is 14.4%.

On to `COc1ccc(C(=O)NCC(c2cccnc2)S(=O)(=O)c2ccc(C)cc2)cc1OC` (centres undefined), for which the inhibition is -8.69%.

Consider `COc1cccc(-n2c(=O)c(C(=O)NC(C)c3ccccc3)c(O)c3cccnc32)c1` (centres undefined), for which the inhibition is 81.5% (active).

As for `CCc1cc(C2CCCN2C(=O)c2cc(-c3ccccc3F)no2)on1` (centres undefined), the inhibition is 0.852%.

On to `CN1CC(c2nc3ccccc3n2Cc2ccccc2)CC1=O` (centres undefined), for which the inhibition was -1.18%.

For `Cc1noc(-c2cccn(Cc3cc(F)ccc3F)c2=O)n1`, the inhibition is 2.57%.

Take `COc1cc(Cl)c(NC(=O)c2cc(-c3ccccn3)n[nH]2)c(OC)c1`: the inhibition is 49.3% (active).

Turning to `Cc1cc(C)n(CCC(=O)NCC2CCOCC2)n1`, the inhibition was -2.76%.

Take `NC(=O)c1ccc(NC(=O)Cc2cc(-c3ccc(Cl)cc3)on2)cc1`: the inhibition is 62.4% (active).

`CCOc1cc(S(=O)(=O)Nc2ccc3cn[nH]c3c2)ccc1Cl`: the inhibition is 22.3%.

For the compound `COc1ccc(NC(=O)Cc2noc(-c3cccc(OC)c3)n2)cc1`, the inhibition was 50.5% (active).

As for `O=C(NCC(=O)N1CCC2(CC1)NCCc1[nH]cnc12)c1ccc(Br)cc1`, the inhibition is 18.8%.

With `Cc1ccc(-c2nn(-c3ccccc3)cc2CNCc2cccnc2)cc1`, the inhibition is -268%.

For `O=C(Cn1cncn1)N1CCN(C(c2ccccc2)c2ccccc2)CC1`, the inhibition is -4.21%.

As to `CCc1cccc(C)c1NC(=O)CSc1nc2c(c(=O)[nH]1)CCCC2`, the inhibition is 18%.

For the compound `CC(C)(C)n1nc(C2CC2)c(Br)c1NC(=O)c1ccccc1F`, the inhibition is 20.5%.

`CC(CS(=O)(=O)c1ccc2c(c1)NC(=O)CCS2)C(=O)N1CCc2ccccc21` (centres undefined): the inhibition was -14%.

For `Cc1ccccc1-c1nc(-c2cn(CC(=O)Nc3ccccc3)cn2)no1`, the inhibition is 64.4% (active).

Regarding `O=C(NCCc1c[nH]c2ccccc12)c1cc2cc(Cl)ccc2o1`, the inhibition is 16.2%.

In the case of `Cn1c(CC2CCN(S(=O)(=O)c3cccnc3)C2)nc2cccnc21` (centres undefined), the inhibition is 13.9%.

Consider `COc1ccccc1C(=O)Nc1cccc(Oc2ccccc2)c1`, for which the inhibition is 11.4%.

Turning to `Cc1nc(N)ncc1C(=O)N1CCCC(C)(C(=O)NC2CCCC2)C1` (centres undefined), the inhibition is 4.82%.

Turning to `CC(C)(C)NC(=O)CSc1nc2[nH]c(=O)cc(O)c2s1`, the inhibition was -9.23%.

With `COCCN1C(=O)Cc2c(C)nc(C3(C)CCCN(c4ccnc(C)n4)C3)nc21` (centres undefined), the inhibition was 30.4% (active).

In the case of `Cc1cc(C(F)(F)F)nn1CC(=O)O`, the inhibition was -0.231%.

For `COc1ccccc1CNC(=O)c1c(O)c2cccnc2n(-c2ccccc2)c1=O`, the inhibition is 80.6% (active).

On to `CCCc1noc(-c2ccc(-n3ncc(C(=O)N4CCOCC4)c3C)nc2)n1`, for which the inhibition is 0.113%.

Turning to `CCc1nnc2ccc(S(=O)(=O)N(CC)c3ccccc3)cn12`, the inhibition was -281%.

Turning to `c1cnc(Nc2cnc(C3CCCN(Cc4cnc[nH]4)C3)cn2)cn1` (centres undefined), the inhibition was -10.5%.

`CC(=O)c1ccc(NC(=O)Cn2c(=O)n(-c3ccccc3)c3ncccc32)cc1`: the inhibition was 10.4%.

For `CN(c1ccccc1)c1nc(=O)n(CC(=O)Nc2ccc3c(c2)OCCO3)c2ccccc12`, the inhibition is -40.3%.

On to `CNc1cncc(C2CCCN2C(=O)Cc2ccc3c(c2)OCO3)n1` (centres undefined), for which the inhibition is -1.13%.

As for `COc1cccc(-c2noc(CN3CCCC3c3cc(OC)ccc3OC)n2)c1` (centres undefined), the inhibition was -12.7%.

For the compound `COc1ccc(CNC(=O)CSc2nnc3c4ccccc4nc(-c4ccco4)n23)cc1`, the inhibition is -1.03%.

`COCCn1cnc2c(-c3ccccc3)cn(CC(=O)NCc3ccccc3)c2c1=O`: the inhibition is 0.16%.

As for `CNC1C(OC2C(OC3C(O)C(O)C(OC(N)=O)C(O)C3N=C(N)N)OC(C)C2(O)CO)OC(CO)C(O)C1O` (centres undefined), the inhibition was 0.384%.

For the compound `Cn1nc(C(=O)Nc2ccc(F)cc2)c(=O)c2ccccc21`, the inhibition is -3.42%.

As for `CCC(=O)Nc1nc2cc(NC(=O)c3ccc(OC)cc3)ccc2s1`, the inhibition is 47.8% (active).

`CCOC(=O)c1c(NC(=O)c2ccco2)sc(Cc2ccc3c(c2)OCO3)c1C`: the inhibition is 20.7%.

On to `CC(=O)Nc1ccc(S(=O)(=O)NCc2cn3ccccc3n2)cc1`, for which the inhibition was -7.51%.

Turning to `COc1ccc(CC2c3cc(OC)c(OC)cc3CCN2C(=O)c2ccc(C)c(Cl)c2)cc1OC` (centres undefined), the inhibition is 36.3% (active).

For `COc1ccc(-c2noc(-c3cccc(OCC(=O)NC(C)C)c3)n2)cc1`, the inhibition is -16.3%.

As to `O=C(COc1ccccc1)Nc1cnc(-c2cccc(Cl)c2)nc1`, the inhibition was 60.7% (active).

As for `Nc1c(-c2ccc(Cl)cc2)cnc2c(-c3ccccc3)c(COc3ccccc3)nn12`, the inhibition was -0.15%.

Consider `CCC(Cc1ccccc1)NS(=O)(=O)c1ccc2c(c1)NC(=O)CS2` (centres undefined), for which the inhibition is 3.6%.

Consider `COc1ccc(-c2ocnc2C(=O)NCc2ccc(OC)c(OC)c2)cc1`, for which the inhibition was 3.07%.

As for `CC1[C@@H]2[C@@H](C(=O)N3CCOCC3)C[C@H](CN1S(=O)(=O)N(C)C)N2Cc1ccccc1` (some centres undefined), the inhibition was 0.42%.

For `COc1cccc(CNC(=O)N2CCN(Cc3ccc4nccnc4c3)CC2)c1`, the inhibition is -8.24%.

On to `CCc1cc(=O)n(CC(=O)NCC2CCCO2)c(N)n1` (centres undefined), for which the inhibition is 0.518%.

For `CC(Nc1nnc(Cc2ccccc2)c(=O)[nH]1)c1ccccc1` (centres undefined), the inhibition was 85.5% (active).

As for `CC(C)NC(=O)c1cccc(-n2cnnn2)c1`, the inhibition was -259%.

Consider `Cc1ccc(Cc2nnc(C(=O)NC(C)c3ccccc3)o2)cc1` (centres undefined), for which the inhibition is 0.117%.

For the compound `CCOC(=O)C1CCN(S(=O)(=O)c2cc3[nH]c4c(c3cc2CC)C(=O)CCC4)CC1`, the inhibition is -25.1%.

Consider `N#Cc1ccc(NC(=O)Nc2cccn(Cc3ccccc3F)c2=O)cc1`, for which the inhibition was 96.4% (active).

With `O=C(Nc1cccc2ccccc12)N1CCN(Cc2ccc3c(c2)OCO3)CC1`, the inhibition is 61.7% (active).

Consider `COCCn1c(=O)[nH]c2cc(C(=O)NCCNc3ccc([N+](=O)[O-])cc3C#N)ccc2c1=O`, for which the inhibition is 55.6% (active).

As to `O=C(CCc1nnc2ccc(N3CCCC3)nn12)NCc1ccc(F)cc1`, the inhibition was 29.2%.

In the case of `COc1cc(C2CCN(S(=O)(=O)c3cccc(C#N)c3)CC2)on1`, the inhibition is -4.99%.

For `COc1ccc(-c2csc(N)n2)c(O)c1`, the inhibition was 3.16%.

Consider `COc1ccc(NC(=O)CS(=O)(=O)c2cn(CC(=O)N3CCCC3)c3ccccc23)cc1`, for which the inhibition was -8.78%.

With `O=C(c1ccc(Cl)cc1)N1CCSc2cc(Cl)ccc21`, the inhibition is 12%.

Consider `O=c1c(S(=O)(=O)N2CCCC2)cccn1Cc1cc(=O)n2ccccc2n1`, for which the inhibition was -4.28%.

In the case of `O=C(CN1CCN(Cc2nc3ccccc3s2)CC1)N1CCc2ccccc21`, the inhibition is -4.14%.

On to `COc1ccc(-c2noc(C3(c4ccccc4)CCOCC3)n2)cc1`, for which the inhibition is 19.2%.

Turning to `CCN1C(=O)CCC12CCCN(S(=O)(=O)c1cccc(C)c1)CC2` (centres undefined), the inhibition is -101%.

In the case of `O=C(NC1CCN(Cc2ccccc2)CC1)c1cn2c(n1)CCCC2`, the inhibition is -18.5%.

For the compound `CC1CN(C(=O)c2ccc(-n3cccn3)c(C#Cc3ccccn3)c2)CC(C)O1` (centres undefined), the inhibition is -93.1%.

For the compound `CC1=C(C(=O)Nc2ccccc2)C(c2cccs2)n2ncnc2N1` (centres undefined), the inhibition was -32.6%.

With `Cc1cc2c(cc1CNC(=O)c1ccc3c(c1)CC(C)O3)OCCCO2` (centres undefined), the inhibition is -4.91%.

Turning to `C[C@@H]1CCCCCCCCC[C@@H](OC(=O)CCC(=O)O)C(=O)/C=C/C(=O)O1`, the inhibition was -0.995%.

Take `CC(=O)N1Cc2ccccc2OC2(CCN(CC(=O)Nc3cccc(C)c3C)CC2)C1`: the inhibition is -15.9%.

With `Cn1c(=O)c2c(ncn2Cc2nnc(-c3ccccc3)o2)n(C)c1=O`, the inhibition was 64.8% (active).

Consider `CC1CCN(c2nc(F)c3c(c2F)S(=O)(=O)CCN3Cc2cccnc2)CC1`, for which the inhibition was 85.2% (active).

In the case of `O=C(Cc1ccc(Cl)cc1)NCC(=O)Nc1nc2ccccc2[nH]1`, the inhibition was -1.55%.

On to `COc1nc2c(c(-c3ccc[nH]3)c1C#N)Cc1ccccc1-2`, for which the inhibition was -97.1%.
